Source: PubChem BioAssay AID1159580 (chemical genetic matrix, 2015)
Among all 5,500 compounds or so, about 2,000 (36%) were called active. Another 18% or so got no clear call; they are omitted. Rule as the data show it: active = normalized growth mostly below about 0.91 (no sharp cut-off); inconclusive = no clear call, values can overlap the other calls; inactive = mostly above about 0.92. Some of the results follow.

Assay: chemical genetic growth profiling, strain panel (AID 1159580);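 also: tested at 20 µM; growth read once vehicle control cultures reached saturation at 30 °C; 1 = growth at the plate median or of vehicle wells; lower values mean less growth of the strain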
Conditions: S. cerevisiae deletion strains, growth OD

Measured: normalized growth

COc1ccc(-c2coc3cc(OC(C)=O)cc(OC(C)=O)c3c2=O)cc1
active: locus YDR334W, strain swr1, stronger effect = lower value 0.887 | locus YDR392W, strain spt3, stronger effect = lower value 0.576 | locus YHR142W, strain chs7, stronger effect = lower value 0.874 | locus YJL129C, strain trk1, stronger effect = lower value 0.861 | locus YNL071W, strain lat1, stronger effect = lower value 0.845
inactive: locus YAL021C, strain ccr4, stronger effect = lower value 0.964 | locus YAL026C, strain drs2, stronger effect = lower value 0.949 | locus YAL030W, strain snc1, stronger effect = lower value 0.958 | locus YBL061C, strain skt5, stronger effect = lower value 0.96 | locus YBR009C, strain hhf1, stronger effect = lower value 0.958 | locus YBR023C, strain chs3, stronger effect = lower value 0.967 | locus YBR171W, strain sec66, stronger effect = lower value 0.937 | locus YBR231C, strain swc5, stronger effect = lower value 0.957 | locus YBR279W, strain paf1, stronger effect = lower value 0.984 | locus YCL011C, strain gbp2, stronger effect = lower value 0.919 | locus YCL016C, strain dcc1, stronger effect = lower value 0.925 | locus YCL061C, strain MRC1, stronger effect = lower value 0.96 | locus YCL069W, strain vba3, stronger effect = lower value 0.953 | locus YCR088W, strain abp1, stronger effect = lower value 0.968 | locus YDL005C, strain med2, stronger effect = lower value 0.961 | locus YDL040C, strain nat1, stronger effect = lower value 0.983 | locus YDR001C, strain nth1, stronger effect = lower value 0.939 | locus YDR069C, strain doa4, stronger effect = lower value 0.92 | locus YDR137W, strain rgp1, stronger effect = lower value 0.871 | locus YDR159W, strain sac3, stronger effect = lower value 0.953 | locus YDR195W, strain ref2 1.01 | locus YDR297W, strain sur2, stronger effect = lower value 0.985 | locus YDR335W, strain msn5, stronger effect = lower value 0.967 | locus YEL003W, strain gim4, stronger effect = lower value 0.977 | locus YEL037C, strain rad23, stronger effect = lower value 0.972 | locus YEL061C, strain CIN8 (second series), stronger effect = lower value 0.965 | locus YER015W, strain faa2, stronger effect = lower value 0.951 | locus YER016W, strain bim1, stronger effect = lower value 0.972 | locus YER111C, strain swi4, stronger effect = lower value 0.968 | locus YER155C, strain BEM2 (second series), stronger effect = lower value 0.878 | locus YFR010W, strain ubp6, stronger effect = lower value 0.955 | locus YGL167C, strain pmr1, stronger effect = lower value 0.965 | locus YGL173C, strain kem1, stronger effect = lower value 0.922 | locus YGL227W, strain vid30, stronger effect = lower value 0.955 | locus YGL240W, strain doc1, stronger effect = lower value 0.961 | locus YGL253W, strain hxk2, stronger effect = lower value 0.925 | locus YHR013C, strain ard1, stronger effect = lower value 0.902 | locus YHR027C, strain rpn1, stronger effect = lower value 0.951 | locus YJL092W, strain hpr5, stronger effect = lower value 0.923 | locus YJL095W, strain BCK1 (second series), stronger effect = lower value 0.963 | locus YJL115W, strain asf1, stronger effect = lower value 0.914 | locus YJL154C, strain vps35, stronger effect = lower value 0.97 | locus YJL164C, strain tpk1, stronger effect = lower value 0.935 | locus YJL166W, strain qcr8, stronger effect = lower value 0.944 | locus YJL187C, strain SWE1, stronger effect = lower value 0.961 | locus YKL160W, strain elf1, stronger effect = lower value 0.988 | locus YKR026C, strain gcn3, stronger effect = lower value 0.965 | locus YKR091W, strain srl3, stronger effect = lower value 0.958 | locus YLL001W, strain dnm1, stronger effect = lower value 0.929 | locus YLL026W, stronger effect = lower value 0.967 | locus YLL041C, strain sdh2, stronger effect = lower value 0.963 | locus YLR027C, strain aat2, stronger effect = lower value 0.936 | locus YLR221C, strain rsa3, stronger effect = lower value 0.922 | locus YLR258W, strain gsy2, stronger effect = lower value 0.964 | locus YLR262C, strain YPT6 (second series), stronger effect = lower value 0.889 | locus YLR320W, strain mms22, stronger effect = lower value 0.927 | locus YLR342W, strain FKS1, stronger effect = lower value 0.968 | locus YLR357W, strain rsc2, stronger effect = lower value 0.981 | locus YLR370C, strain arc18, stronger effect = lower value 0.954 | locus YLR384C, strain iki3, stronger effect = lower value 0.968 | locus YML120C, strain ndi1, stronger effect = lower value 0.925 | locus YMR058W, strain fet3, stronger effect = lower value 0.935 | locus YMR125W, strain sto1, stronger effect = lower value 0.914 | locus YMR129W, stronger effect = lower value 0.966 | locus YMR205C, strain PFK2, stronger effect = lower value 0.91 | locus YMR231W, strain pep5, stronger effect = lower value 0.978 | locus YNL209W, strain ssb2, stronger effect = lower value 0.963 | locus YNL248C, strain rpa49, stronger effect = lower value 0.967 | locus YNL322C, strain KRE1 (second series), stronger effect = lower value 0.923 | locus YNR049C, strain mso1, stronger effect = lower value 0.954 | locus YOR001W, strain rrp6, stronger effect = lower value 0.971 | locus YOR070C, strain gyp1, stronger effect = lower value 0.972 | locus YOR080W, strain dia2, stronger effect = lower value 0.955 | locus YOR083W, strain WHI5, stronger effect = lower value 0.976 | locus YOR106W, strain vam3, stronger effect = lower value 0.928 | locus YOR265W, strain rbl2, stronger effect = lower value 0.963 | locus YOR270C, strain vph1, stronger effect = lower value 0.834 | locus YPL051W, strain arl3, stronger effect = lower value 0.959 | locus YPL078C, strain atp4, stronger effect = lower value 0.968 | locus YPL106C, strain sse1, stronger effect = lower value 0.913 | locus YPL240C, strain hsp82, stronger effect = lower value 0.956
